Laboratory results as given in paper PMC4336329 (PLoS ONE, 2015).
The whole screen tested about 310,000 compounds, of which about 14,000 (4.5%) showed an effect of 50% or more. The effect is printed as a negative number. The sample as a whole holds a higher share of strong results than the screen did.

target: human ether-à-go-go-related gene (hERG) potassium channel (human, UniProt Q12809); assay: primary screen, population patch clamp on CHO cells stably expressing hERG; higher = less effect of the substance
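Further: peak tail current of the secondary pulse compared with the same well before compound.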

Sequence of human ether-à-go-go-related gene (hERG) potassium channel (Q12809 whole entry, looked up): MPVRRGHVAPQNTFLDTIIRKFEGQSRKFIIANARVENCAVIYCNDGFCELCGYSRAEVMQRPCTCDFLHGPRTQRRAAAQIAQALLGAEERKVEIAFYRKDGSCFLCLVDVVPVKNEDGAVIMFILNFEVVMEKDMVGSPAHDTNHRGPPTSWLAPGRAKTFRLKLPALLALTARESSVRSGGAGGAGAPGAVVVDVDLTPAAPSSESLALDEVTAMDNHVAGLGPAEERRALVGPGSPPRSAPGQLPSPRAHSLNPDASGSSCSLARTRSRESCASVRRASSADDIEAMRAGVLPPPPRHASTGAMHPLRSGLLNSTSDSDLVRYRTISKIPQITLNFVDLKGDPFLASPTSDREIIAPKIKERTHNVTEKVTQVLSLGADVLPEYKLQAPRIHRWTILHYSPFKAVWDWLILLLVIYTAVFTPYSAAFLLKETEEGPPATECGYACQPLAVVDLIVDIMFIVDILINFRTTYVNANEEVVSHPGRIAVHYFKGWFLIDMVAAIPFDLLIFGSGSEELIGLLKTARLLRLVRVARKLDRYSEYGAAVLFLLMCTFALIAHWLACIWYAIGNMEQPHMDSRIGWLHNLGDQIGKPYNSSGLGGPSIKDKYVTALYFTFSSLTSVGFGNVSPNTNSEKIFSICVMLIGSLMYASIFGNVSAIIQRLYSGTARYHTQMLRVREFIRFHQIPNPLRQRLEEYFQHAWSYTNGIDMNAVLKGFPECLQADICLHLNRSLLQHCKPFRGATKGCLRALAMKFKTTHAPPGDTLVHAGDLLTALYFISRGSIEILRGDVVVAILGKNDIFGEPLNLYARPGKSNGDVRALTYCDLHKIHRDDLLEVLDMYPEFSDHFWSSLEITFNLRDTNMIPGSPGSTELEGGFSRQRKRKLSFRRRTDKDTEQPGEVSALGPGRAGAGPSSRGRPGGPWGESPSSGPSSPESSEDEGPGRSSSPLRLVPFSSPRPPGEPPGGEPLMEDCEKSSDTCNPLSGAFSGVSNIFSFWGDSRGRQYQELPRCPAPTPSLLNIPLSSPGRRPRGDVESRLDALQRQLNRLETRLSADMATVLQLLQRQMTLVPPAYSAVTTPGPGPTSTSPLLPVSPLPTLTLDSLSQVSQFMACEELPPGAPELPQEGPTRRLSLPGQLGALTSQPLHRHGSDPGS

| Structure (SMILES) | hERG current change (%, negative = inhibition) at 10uM [%] |
| --- | --- |
| CCOC(=O)C1CCN(S(=O)(=O)c2ccc(OCC(=O)OC)cc2)CC1 | -9.54 |
| COc1ccc(-n2ncc3c2CC(C)(C)CC3NC(=O)c2cnc(C)cn2)cc1 (stereo not drawn) | -4.41 |
| CC(C)Oc1ccc(C2CC(=O)N(Nc3ccc([N+](=O)[O-])cc3[N+](=O)[O-])C2=O)cc1 (stereo not drawn) | -15.6 |
| CCOC(=O)c1nn(-c2ccccc2)c(=O)c(C#N)c1C | 13.5 |
| CN(CCc1ccccn1)C(=O)c1ccc(OC2CCN(Cc3ccccn3)CC2)cc1 | 4.04 |
| CC(=O)Nc1ccc(NC(=O)Cn2c(CC(=O)N3CCCC3)nc3ccccc32)cc1 | 9 |
| Cc1ccc(-c2ccc(/C=N/N3C(=O)C4C5C=CC(C6CC56)C4C3=O)o2)c([N+](=O)[O-])c1 (stereo not drawn) | -12.5 |
| Cc1ccc(S(=O)(=O)N2CCOC2CNC(=O)C(=O)NCCc2ccccc2)cc1 (stereo not drawn) | -25.6 |
| C/C=C\C=C\C(=O)N1CC2(CC(c3cccc(NC(=O)CC(c4ccccc4)c4ccccc4)c3)=NO2)C[C@H]1C(N)=O (stereo partly drawn) | 0.883 |
| Cc1ccc(C)c2[nH]c(=O)c(CN(CCN3CCCC3)C(=O)Nc3cccc(Cl)c3)cc12 | -74.1 |
| COc1cccc(C(=O)/C=C/c2ccc(N3CCCCC3)c([N+](=O)[O-])c2)c1 | -3.01 |
| c1ccc2c(C3=NNC(=NC4CC4)SC3)c[nH]c2c1 | -20.1 |
| c1cnc(NCCNc2ncccn2)nc1 | 9.05 |
| CCC(=O)NC(c1cccs1)c1cc([N+](=O)[O-])c2cccnc2c1O (stereo not drawn) | 15 |
| CC(C)(C)c1ccc(-c2c(C#N)c(N)nc3c2CCCC3)s1 | -0.863 |
| COC(=O)c1c(NC(=O)CSc2nnc(Cn3nnc4ccccc43)n2C)sc(C)c1C | -62.7 |
| Cc1ccc(C(C)C)c(OCCCNCc2cccnc2)c1.Cl | -37.5 |
| O=C(O)C1CC=CCC1C(=O)Nc1cccc(C(=O)N2CCCCC2)c1 (stereo not drawn) | -5.25 |
| O=C(CSc1ncccn1)NCc1ccc2c(c1)OCO2 | 11.9 |
| OC1(c2ccc3c(c2)OCO3)CCN(Cc2ccc(F)cc2)CC1 | -51.4 |
| Cc1cc(Oc2nnnn2-c2ccccc2)ccc1Cl | -15.3 |
